# Results filed as inconclusive are left out. Entries that show only a call come without a potency. The source holds several records for some structures; these can differ, active in one and inactive in another. The source made the active and inactive calls. Unless noted, the call rests on the fitted dose curve.
# Tests used:
# [1] = Nuclear factor erythroid 2-related factor 2/antioxidant responsive element (Nrf2/ARE) small molecule agonists: qHTS cell viability counter screen in human keratinocytes (AID 1919968; active means well fitted curve in the direction sought with a large enough effect in the repeat runs; an effect the other way counts as inactive or inconclusive; further: nearly all actives have a fitted effect of over 55% in size)
# Summary of the method: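 In human HaCaT keratinocytes stably expressing an ARE-driven luciferase, compound exposure lasted 23 h at 37 C under 5% CO2. Viable cells are quantified with a protease-based fluorogenic reagent (CellTiter-Fluor) read 1 h after addition.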
# [2] = target: Gonadotropin-releasing hormone receptor (Homo sapiens) (UniProt P30968); experiment: Human gonadotropin-releasing hormone receptor (GnRHR) small molecule agonists, calcium flux assay in GnRHR-HEK293 cells (AID 1920063); further: nearly all actives have a fitted effect of over 35% in size
# Chain of Gonadotropin-releasing hormone receptor (Homo sapiens) (P30968 whole entry, looked up): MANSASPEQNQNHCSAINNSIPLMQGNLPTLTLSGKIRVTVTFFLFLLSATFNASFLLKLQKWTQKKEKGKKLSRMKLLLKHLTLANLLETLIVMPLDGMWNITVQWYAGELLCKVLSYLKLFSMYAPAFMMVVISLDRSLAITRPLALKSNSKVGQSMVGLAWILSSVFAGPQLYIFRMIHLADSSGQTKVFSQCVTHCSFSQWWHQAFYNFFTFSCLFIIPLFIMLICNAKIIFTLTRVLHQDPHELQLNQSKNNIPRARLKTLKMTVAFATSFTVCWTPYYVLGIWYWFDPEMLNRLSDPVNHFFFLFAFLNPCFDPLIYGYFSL
# Summary of the method: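 Intracellular calcium rise is the read-out: engineered human GnRHR HEK293 cells, dye-loaded, are exposed to DMSO-dissolved compounds and fluorescence at Ex/Em 480/540 is tracked for 3 min.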
# [3] = target: KiSS-1 receptor (Homo sapiens) (UniProt Q969F8); experiment: Human kisspeptin (KISS1R) small molecule agonists, calcium flux assay in KISS1R-HEK293 cells (AID 1920064; active means well fitted curve in the direction sought with a large enough effect in the repeat runs; an effect the other way counts as inactive or inconclusive)
# Chain of KiSS-1 receptor (Homo sapiens) (Q969F8 whole entry, looked up): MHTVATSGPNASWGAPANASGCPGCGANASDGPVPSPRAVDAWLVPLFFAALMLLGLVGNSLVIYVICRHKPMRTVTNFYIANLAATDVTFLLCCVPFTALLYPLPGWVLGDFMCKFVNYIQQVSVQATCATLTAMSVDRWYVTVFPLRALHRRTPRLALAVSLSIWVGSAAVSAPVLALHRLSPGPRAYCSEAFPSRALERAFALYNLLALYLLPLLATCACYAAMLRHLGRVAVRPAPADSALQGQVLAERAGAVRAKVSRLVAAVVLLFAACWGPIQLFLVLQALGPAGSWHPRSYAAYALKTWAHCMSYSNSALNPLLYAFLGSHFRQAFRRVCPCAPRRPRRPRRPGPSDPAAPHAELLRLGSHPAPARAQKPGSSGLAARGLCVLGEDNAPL
# Summary of the method: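 Concentration-response testing used 15 concentrations in triplicate on human KISS1R-expressing HEK293 cells. Calcium-dependent fluorescence (Ex/Em 480/540) was followed kinetically for 3 min after compound transfer.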
# [4] = p53 small molecule agonists, cell-based qHTS assay with human liver microsomes: qHTS cell viability counter screen (AID 1963579); further: nearly all actives have a fitted effect of over 45% in size; further: potency means the concentration at half of the fitted maximal effect
# Summary of the method: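 Seed p53RE-bla cells at 4,000 per well; incubate 5 h at 37 C; add compound, human liver microsomes and NADPH; incubate 16 h at 37 C; add CellTiter-Glo; after 30 min at room temperature, read luminescence.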
# [5] = p53 small molecule agonists, cell-based qHTS assay with rat liver microsomes: qHTS cell viability counter screen (AID 1963580); further: nearly all actives have a fitted effect of over 45% in size; further: potency means the concentration at half of the fitted maximal effect
# Summary of the method: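 Cytotoxicity counter screen: intracellular ATP read by CellTiter-Glo luminescence in the p53 reporter wells. HCT-116 p53RE-bla cells were treated for 16 h at 37 C alongside rat liver microsomes and NADPH, each 0.5 mg/mL final.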
# [6] = p53 small molecule agonists, cell-based qHTS assay: qHTS cell viability counter screen (AID 1963581); further: nearly all actives have a fitted effect of over 45% in size
# Summary of the method: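 Luminescence from CellTiter-Glo, reflecting ATP content, serves as the cytotoxicity measure; it is taken after the 2 h reporter substrate step in HCT-116 p53RE-bla cells dosed for 16 h at 37 C.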
# [7] = target: 5-hydroxytryptamine receptor 2A (Homo sapiens) (UniProt P28223); experiment: 5-hydroxytryptamine receptor 2A (HTR2A) small molecule antagonists, cell-based qHTS assay (AID 1963586); further: nearly all actives have a fitted effect of over 45% in size
# Chain of 5-hydroxytryptamine receptor 2A (Homo sapiens) (P28223 whole entry, looked up): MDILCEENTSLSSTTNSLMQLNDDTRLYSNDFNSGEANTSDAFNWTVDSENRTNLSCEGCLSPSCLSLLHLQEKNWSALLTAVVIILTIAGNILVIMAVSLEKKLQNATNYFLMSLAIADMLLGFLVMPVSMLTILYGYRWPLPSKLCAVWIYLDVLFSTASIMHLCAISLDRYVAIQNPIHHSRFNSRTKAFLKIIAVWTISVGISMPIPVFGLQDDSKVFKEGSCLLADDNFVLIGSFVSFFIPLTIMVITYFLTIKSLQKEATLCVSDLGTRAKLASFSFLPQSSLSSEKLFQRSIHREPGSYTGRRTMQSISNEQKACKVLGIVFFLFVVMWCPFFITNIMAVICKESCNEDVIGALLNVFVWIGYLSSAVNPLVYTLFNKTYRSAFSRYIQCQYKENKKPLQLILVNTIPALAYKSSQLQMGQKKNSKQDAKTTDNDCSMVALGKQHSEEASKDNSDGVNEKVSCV
# Summary of the method: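 CHO cells stably expressing human HTR2A were plated for 18 h at 37 C, then loaded with calcium dye for 1 h. Compounds were preincubated 5 min at room temperature before DOI (4 nM solution) was added. Kinetic fluorescence was read for 3 min.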
# [8] = target: 5-hydroxytryptamine receptor 2A (Homo sapiens) (UniProt P28223); experiment: 5-hydroxytryptamine receptor 2A (HTR2A) small molecule agonists, cell-based qHTS assay (AID 1963587); further: nearly all actives have a fitted effect of over 30% in size
# Summary of the method: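 Kinetic calcium-flux fluorescence (2 min, 1 sec intervals) after compound addition in agonist mode. HTR2A-CHO cells were cultured 18 h, then dye-loaded 1 h at 37 C.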
# [9] = target: Muscarinic acetylcholine receptor M1 (Homo sapiens) (UniProt P11229); experiment: Cholinergic receptor muscarinic 1 (CHRM1) small molecule antagonists, cell-based qHTS assay (AID 1963588); further: nearly all actives have a fitted effect of over 40% in size
# Chain of Muscarinic acetylcholine receptor M1 (Homo sapiens) (P11229 whole entry, looked up): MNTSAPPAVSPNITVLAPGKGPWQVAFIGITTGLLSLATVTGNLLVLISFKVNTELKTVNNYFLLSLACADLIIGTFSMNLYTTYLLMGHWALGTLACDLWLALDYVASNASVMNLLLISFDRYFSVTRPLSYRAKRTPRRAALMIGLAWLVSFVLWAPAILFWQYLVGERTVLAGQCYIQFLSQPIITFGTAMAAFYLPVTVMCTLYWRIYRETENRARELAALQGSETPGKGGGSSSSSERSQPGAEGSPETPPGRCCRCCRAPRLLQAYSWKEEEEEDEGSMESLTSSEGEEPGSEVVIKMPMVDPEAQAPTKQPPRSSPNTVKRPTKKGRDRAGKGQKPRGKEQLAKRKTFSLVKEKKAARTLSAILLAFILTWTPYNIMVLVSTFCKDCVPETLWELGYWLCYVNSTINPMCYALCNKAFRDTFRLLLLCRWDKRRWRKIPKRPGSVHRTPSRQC
# Summary of the method: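 Compounds were tested at 15 concentrations in three independent runs. Dye-loaded CHRM1-CHO cells were exposed 5 min at room temperature before stimulation by acetylcholine added at 50nM. Intracellular calcium was read kinetically on FDSS for 3 min.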
# [10] = target: Muscarinic acetylcholine receptor M1 (Homo sapiens) (UniProt P11229); experiment: Cholinergic receptor muscarinic 1 (CHRM1) small molecule agonists, cell-based qHTS assay (AID 1963589); further: nearly all actives have a fitted effect of over 35% in size
# Summary of the method: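 Fluorescent calcium dye reports M1 activation in stably transfected CHO cells. Compounds, 15 concentrations, added after 1 h dye loading at 37 C; kinetic reading at 1 sec intervals.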
# [11] = cAMP Responsive Elements (CRE) small molecule agonists, cell-based qHTS assay (AID 1963590)
# Summary of the method: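 Compound exposure lasted 3 h at 37 C/5% CO2 in CRE-bla HEK 293T cells grown in assay medium with 10% dialyzed FBS and 25 mM HEPES. Reporter signal came from LiveBLAzer B/G FRET substrate, 2 h, room temperature.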
# [12] = cAMP Responsive Elements (CRE) small molecule antagonists, cell-based qHTS assay (AID 1963591; active means well fitted inhibition curve with a large enough effect in the signal ratio in the repeat runs, not every such curve was filed as active; the % refers to the signal ratio)
# Summary of the method: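 Stimulation used NKH477 at a final 0.25 uM for 3 h in compound-treated CRE-bla HEK293T cells, seeded 18 h beforehand. Reporter activity was measured with LiveBLAzer B/G FRET substrate after 2 h at room temperature.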
# [13] = target: Beta-2 adrenergic receptor (Homo sapiens) (UniProt P07550); experiment: Adrenergic beta2 receptor (ADRB2) small molecule agonists, cell-based qHTS assay (AID 1963593);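 further: CHO cells stably overexpressing human ADRB2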
# Chain of Beta-2 adrenergic receptor (Homo sapiens) (P07550 whole entry, looked up): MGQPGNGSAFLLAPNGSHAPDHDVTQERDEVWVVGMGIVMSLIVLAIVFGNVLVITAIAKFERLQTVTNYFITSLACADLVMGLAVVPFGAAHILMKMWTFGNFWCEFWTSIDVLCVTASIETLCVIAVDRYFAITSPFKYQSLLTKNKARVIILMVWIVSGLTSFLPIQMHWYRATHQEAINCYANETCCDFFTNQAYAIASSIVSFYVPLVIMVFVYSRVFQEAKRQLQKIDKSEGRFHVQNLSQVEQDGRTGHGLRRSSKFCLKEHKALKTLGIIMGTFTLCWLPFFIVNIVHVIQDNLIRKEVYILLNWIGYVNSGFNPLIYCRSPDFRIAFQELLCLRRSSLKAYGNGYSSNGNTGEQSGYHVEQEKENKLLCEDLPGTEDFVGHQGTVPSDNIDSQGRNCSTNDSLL
# Summary of the method: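 CHO cells stably over-expressing ADRB2 were plated overnight at 37C, then dosed with compounds plus a stimulation mix containing 100uM IBMX and 25uM Ro-20-1724 for 0.5hr at room temperature. cAMP was measured by HTRF competition, 1hr.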
# [14] = target: D(2) dopamine receptor (Homo sapiens) (UniProt P14416); experiment: Dopamine D2 receptor (DRD2) small molecule agonists, cell-based qHTS assay (AID 1963594); further: nearly all actives have a fitted effect of over 35% in size
# Chain of D(2) dopamine receptor (Homo sapiens) (P14416 whole entry, looked up): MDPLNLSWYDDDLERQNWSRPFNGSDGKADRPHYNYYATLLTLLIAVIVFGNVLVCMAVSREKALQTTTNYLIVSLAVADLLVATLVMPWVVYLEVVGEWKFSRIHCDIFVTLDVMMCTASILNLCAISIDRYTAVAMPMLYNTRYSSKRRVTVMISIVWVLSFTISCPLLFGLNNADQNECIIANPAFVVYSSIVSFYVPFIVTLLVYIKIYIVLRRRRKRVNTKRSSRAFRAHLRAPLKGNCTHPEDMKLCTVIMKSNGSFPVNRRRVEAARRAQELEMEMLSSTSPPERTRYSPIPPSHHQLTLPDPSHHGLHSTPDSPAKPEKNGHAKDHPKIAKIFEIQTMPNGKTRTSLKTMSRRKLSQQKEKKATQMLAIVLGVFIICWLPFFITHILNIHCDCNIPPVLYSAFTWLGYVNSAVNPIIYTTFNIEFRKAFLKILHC
# Summary of the method: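 cAMP accumulation in DRD2-HEK293 cells measured by HTRF after 1 h detection; compounds added 10 min before NKH477 (200nM […]) forskolin-analogue stimulation, 30 min at room temperature, with Ro20-1724 present at 0.1 mM final.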
# [15] = target: D(2) dopamine receptor (Homo sapiens) (UniProt P14416); experiment: Dopamine D2 receptor (DRD2) small molecule antagonists, cell-based qHTS assay (AID 1963595; active means well fitted inhibition curve with a large enough effect in the signal ratio in the repeat runs, with a control signal flat; the % refers to the signal ratio)
# Summary of the method: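 HEK293 cells stably expressing DRD2 were preincubated with 0.1 mM Ro20-1724, then with compound for 10 min at room temperature. Cells were stimulated with 200 nM NKH477 plus 12 nM quinpirole for 30 min, and cAMP was read by HTRF.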
# [16] = G protein-coupled receptor (GPCR) small molecule agonists, calcium flux assay: HEK293 wild type cell line counter screen (AID 1920065)
# Summary of the method: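 Fluorescence intensity signals activation. After overnight (18 h) culture and a 1 h calcium dye load at 37 C, compounds are added by pin tool and the plate read at 480/540 nm for 3 min in 1 s steps.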
# [17] = p53 small molecule agonists, cell-based qHTS assay with human liver microsomes (AID 1963577)
# Summary of the method: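 Cells carrying a p53-responsive bla reporter were rested 5 h (37 C, 5% CO2) before compound transfer. Human liver microsomes plus NADPH, 0.5 mg/mL final apiece, supplied metabolism during the 16 h 37 C exposure.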
# [18] = p53 small molecule agonists, cell-based qHTS assay with rat liver microsomes (AID 1963578)
# Summary of the method: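 Fluorescence from a beta-lactamase reporter under a p53 response element was measured after cells had been incubated 16 h at 37 C with test compound and rat liver microsomes plus NADPH (0.5 mg/mL final each).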
# [19] = p53 small molecule agonists, cell-based qHTS assay (AID 1963582; active means well fitted activation curve with a large enough effect in the signal ratio in the repeat runs, not every such curve was filed as active; the % refers to the signal ratio)
# Summary of the method: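 After plating, p53RE-bla cells sat 5 h in the incubator; compounds or DMSO vehicle were pinned in; a 16 h incubation at 37 C followed; FRET substrate was added and, 2 h later at RT, fluorescence was measured.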
# [20] = target: Beta-2 adrenergic receptor (Homo sapiens) (UniProt P07550); experiment: Adrenergic beta2 receptor (ADRB2) small molecule antagonists, cell-based qHTS assay (AID 1963592); further: nearly all actives have a fitted effect of over 50% in size; further: potency means the concentration at half of the fitted maximal effect
# Summary of the method: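 Assay format: CHO-ADRB2 cells, 18-20hr seeding at 37C/5% CO2, then compound plus 1nM isoproterenol agonist mix for 0.5hr RT. Homogeneous time-resolved fluorescence cAMP detection after 1hr, expressed as 665/615 nm ratio.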
compound,measurement,setting,value
CC(=O)O,Potency,[1],inactive
same,Potency,[2],inactive
same,Potency,[3],inactive
same,Potency,[4],inactive
same,Potency,[5],inactive
same,Potency,[6],inactive
same,Potency,[7],inactive
same,Potency,[8],inactive
same,Potency,[9],inactive
same,Potency,[10],inactive
same,Potency,[11],inactive
same,Potency,[12],inactive
same,activation,[13],-4.33% [at 8.39 µM] (inactive)
same,Potency,[14],inactive
same,Potency,[15],inactive
c1ccc2c(c1)oc1ccccc12,Potency,[2],inactive
same,Potency,[3],inactive
same,Potency,[16],inactive
same,Potency,[17],inactive
same,Potency,[18],inactive
same,Potency,[4],inactive
same,Potency,[5],inactive
same,Potency,[6],inactive
same,Potency,[19],inactive
same,Potency,[7],inactive
same,Potency,[8],inactive
same,Potency,[9],inactive
same,Potency,[10],inactive
same,Potency,[11],inactive
same,Potency,[12],inactive
same,Potency,[20],inactive
same,Potency,[13],inactive
same,Potency,[14],inactive
same,Potency,[15],inactive
O=S(=O)(O)O,Potency,[1],inactive
same,Potency,[2],inactive
same,Potency,[3],inactive
same,Potency,[16],inactive
same,Potency,[4],inactive
same,Potency,[5],inactive
same,Potency,[6],inactive
same,Potency,[7],inactive
same,Potency,[8],inactive
same,Potency,[9],inactive
same,Potency,[10],inactive
same,Potency,[11],inactive
same,Potency,[12],inactive
same,Potency,[20],inactive
same,Potency,[13],inactive
same,Potency,[14],inactive
same,Potency,[15],inactive
NC(=S)Nc1ccccc1,Potency,[1],inactive
same,Potency,[2],inactive
same,Potency,[3],inactive
same,Potency,[16],inactive
same,Potency,[4],inactive
same,Potency,[5],29.4 µM (active) and inactive
same,Potency,[6],inactive
same,Potency,[7],inactive
same,Potency,[8],inactive
same,Potency,[9],inactive
same,Potency,[10],inactive
same,Potency,[11],inactive
same,Potency,[12],inactive
same,Potency,[20],inactive
same,Potency,[14],inactive
same,Potency,[15],inactive
C[C@]12CCC(=O)C[C@@H]1CC[C@@H]1[C@@H]2CC[C@]2(C)[C@@H](O)CC[C@@H]12,Potency,[1],inactive
same,Potency,[2],inactive
same,Potency,[16],inactive
same,Potency,[17],inactive
same,Potency,[18],inactive
same,Potency,[4],35.9 µM (active) and inactive
same,Potency,[5],inactive
same,Potency,[6],inactive
same,Potency,[20],9.7 µM (active)
same,Potency,[14],inactive
same,Potency,[15],inactive
C[C@]12CCC(=O)C=C1CC[C@@H]1[C@@H]2CC[C@]2(C)C(=O)CC[C@@H]12,Potency,[1],inactive
same,Potency,[3],inactive
same,Potency,[16],inactive
same,Potency,[17],inactive
same,Potency,[18],inactive
same,Potency,[4],inactive
same,Potency,[5],inactive
same,Potency,[6],inactive
same,Potency,[19],inactive
same,Potency,[7],inactive
same,Potency,[8],inactive
same,Potency,[9],inactive
same,Potency,[10],inactive
same,Potency,[20],inactive
same,Potency,[13],inactive
same,Potency,[14],inactive
same,Potency,[15],inactive
CN1C(=O)CN=C(c2ccccc2)c2cc(Cl)ccc21,Potency,[1],inactive
same,Potency,[3],inactive
same,Potency,[16],inactive
same,Potency,[6],inactive
same,Potency,[19],inactive
same,Potency,[11],inactive
same,Potency,[12],inactive
same,Potency,[20],inactive
same,Potency,[14],inactive
same,Potency,[15],inactive
Nc1nc(N)nc(NC2CC2)n1,Potency,[1],inactive
same,Potency,[3],inactive
same,Potency,[16],inactive
same,Potency,[17],inactive
same,Potency,[18],inactive
same,Potency,[4],inactive
same,Potency,[5],inactive
same,Potency,[6],inactive
same,Potency,[19],inactive
same,Potency,[11],inactive
same,Potency,[12],inactive
same,Potency,[20],inactive
same,Potency,[13],inactive
same,Potency,[14],inactive
same,Potency,[15],inactive
